# Values joined by “and” are separate entries in the source; they are usually repeats but may differ in a detail not shown here. Identical values can stand only once. Records with an inconclusive call do not appear. Active and inactive are the calls of the source. The calls were made as follows: active = hit-call score of the fitted dose curve at least 0.9, where 1 is the maximum; inconclusive = response in the unintended direction; inactive = score below 0.9.
# Legend:
# [1] = target: rat CYP2D2, Cyp2d26 (gene 25053) (UniProt P10634); test: NVS_ADME_rCYP2D2: NovaScreen (NVS) CYP450-related Enzyme Activity (ADME) Assay for rat CYP2D2 (AID 2283124)
# Summary of the method: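 Single-concentration duplicate testing at 10 uM, followed by concentration-response (top 20 uM) for chemicals passing threshold. Enzyme activity of the recombinant rat isoform measured by fluorescence after 0.75 h, acetonitrile as baseline.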
# [2] = target: rat CYP2C12, Cyp2c12 (gene 25011) (UniProt P11510); test: NVS_ADME_rCYP2C12: NovaScreen (NVS) CYP450-related Enzyme Activity (ADME) Assay for rat CYP2C12 (AID 2283119)
# Summary of the method: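 Fluorescent-substrate turnover by recombinant rat CYP2C12, measured at 0.5 h, normalized to acetonitrile vehicle. Chemicals screened first at a single 10 uM concentration in duplicate, with concentration series for actives.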
# [3] = target: human Caspase 2 (CASP2), CASP2 (gene 835) (UniProt P42575); test: NVS_ENZ_hCASP2: NovaScreen (NVS) Enzymatic Assay for human Caspase 2 (CASP2) (AID 2283135)
# Summary of the method: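 Single-point duplicate testing at 25 uM preceded concentration series topping at 50 uM. Activity of the recombinant E. coli-derived protease was followed by fluorescent substrate cleavage 1 h post-dosing, relative to DMSO.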
# [4] = target: rat CYP2C13, Cyp2c13 (gene 171521) (UniProt P20814); test: NVS_ADME_rCYP2C13: NovaScreen (NVS) CYP450-related Enzyme Activity (ADME) Assay for rat CYP2C13 (AID 2283121)
# Summary of the method: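 Inhibition is read as decreased fluorescent product formation, referenced to acetonitrile vehicle. Cell-free recombinant rat Cyp2c13 reaction ran 0.75 hour; compounds first at 10 uM in duplicate, then concentration series for actives.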
# rat CYP3A1, gene 25642 = test: NVS_ADME_rCYP3A1: NovaScreen (NVS) CYP450-related Enzyme Activity (ADME) Assay for rat CYP3A1 (AID 2283126)
# Summary of the method: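 Compounds went first at 10 uM duplicate, then to series with 20 uM maximum. Fluorescence from substrate turnover by the recombinant enzyme was measured 0.5 h post-dosing, inhibition scored against acetonitrile vehicle.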
# [5] = target: human Beta-secretase (BACE), BACE1 (gene 23621) (UniProt P56817); test: NVS_ENZ_hBACE: NovaScreen (NVS) Enzymatic Assay for human Beta-secretase (BACE) (AID 2283140);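 also: hits are inhibitors that reduce fluorescent substrate signal versus DMSO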
# Summary of the method: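 SF9-expressed enzyme, cell-free; fluorescent substrate readout after 1 h. Screened at 25 uM single concentration, duplicate; hits retested in concentration series. Activity relative to DMSO baseline, loss-of-signal.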
# [6] = target: rat CYP2D1, Cyp2d1 (gene 266684) (UniProt P10633); test: NVS_ADME_rCYP2D1: NovaScreen (NVS) CYP450-related Enzyme Activity (ADME) Assay for rat CYP2D1 (AID 2283122)
# Summary of the method: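 Rat CYP2D1 enzyme activity measured by fluorescence intensity in a cell-free format, 0.75 h post-dosing, acetonitrile as negative control. Screening at 10 uM in duplicate, with actives followed in concentration series up to 20 uM.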
# Caspase-1 (Homo sapiens) = Caspase-1 (Homo sapiens) (UniProt P29466); test: NVS_ENZ_hCASP1: NovaScreen (NVS) Enzymatic Assay for human Caspase 1 (CASP1) (AID 2283132)
# Summary of the method: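 Compounds were first tested in duplicate at 25 uM, with follow-up concentration series up to 50 uM. The bacterially expressed enzyme was read by fluorescence at 1 h post-dosing. Signal loss versus DMSO baseline indicates reduced enzyme activity.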
# [7] = target: human Caspase 10 (CASP10), CASP10 (gene 843) (UniProt Q92851); test: NVS_ENZ_hCASP10: NovaScreen (NVS) Enzymatic Assay for human Caspase 10 (CASP10) (AID 2283133)
# Summary of the method: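 Fluorescence-intensity enzyme read-out of E. coli-expressed CASP10 activity, 1 h after compound. Single-point duplicates at 25 uM preceded concentration-response testing (top 50 uM) of hits; inhibition expressed as signal loss versus DMSO.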
# [8] = target: rat CYP1A2, Cyp1a2 (gene 24297) (UniProt P04799); test: NVS_ADME_rCYP1A2: NovaScreen (NVS) CYP450-related Enzyme Activity (ADME) Assay for rat CYP1A2 (AID 2283115)
# Summary of the method: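 Primary testing ran in duplicate at 10 uM, with actives re-tested across concentration series. Fluorescence intensity from substrate turnover by recombinant protein, measured 1 hour post-dosing, with signal loss scored against acetonitrile vehicle.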
# [9] = target: human Caspase 4 (CASP4), CASP4 (gene 837) (UniProt P49662); test: NVS_ENZ_hCASP4: NovaScreen (NVS) Enzymatic Assay for human Caspase 4 (CASP4) (AID 2283143)
# Summary of the method: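 Compounds were first tested in duplicate at 25 uM, and hits were titrated singly to a 50 uM maximum. Recombinant protease from E. coli was read by fluorescence 2 h post-dose, and activity loss was fitted against the DMSO baseline.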
# [10] = target: human Acetylcholinesterase (AChE), ACHE (gene 43) (UniProt P22303); test: NVS_ENZ_hAChE: NovaScreen (NVS) Enzymatic Assay for human Acetylcholinesterase (AChE) (AID 2283129)
# Summary of the method: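 Actives from a duplicate single-point screen (25 uM) were followed up in concentration series. Enzyme activity read by absorbance (colorimetric) 0.33 hour after dosing, cell-free, normalized to DMSO, with loss of signal scored.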
# Chain of rat CYP2C12, Cyp2c12 (gene 25011) (P11510 whole entry, looked up): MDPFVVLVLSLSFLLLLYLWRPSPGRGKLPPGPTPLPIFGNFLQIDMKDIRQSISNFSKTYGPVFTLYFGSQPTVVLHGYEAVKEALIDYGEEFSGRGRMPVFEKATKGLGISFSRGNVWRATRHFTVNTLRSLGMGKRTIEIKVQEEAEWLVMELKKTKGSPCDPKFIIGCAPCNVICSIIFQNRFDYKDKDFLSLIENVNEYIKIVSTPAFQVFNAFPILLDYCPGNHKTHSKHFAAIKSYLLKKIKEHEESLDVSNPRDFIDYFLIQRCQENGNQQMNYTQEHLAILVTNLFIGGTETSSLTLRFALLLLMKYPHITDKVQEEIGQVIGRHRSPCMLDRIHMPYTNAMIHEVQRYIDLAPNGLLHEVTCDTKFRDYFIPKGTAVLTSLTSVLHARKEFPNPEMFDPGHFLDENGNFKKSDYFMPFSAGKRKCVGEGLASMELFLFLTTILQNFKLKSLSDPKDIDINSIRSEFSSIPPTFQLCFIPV
# Chain of rat CYP2C13, Cyp2c13 (gene 171521) (P20814 whole entry, looked up): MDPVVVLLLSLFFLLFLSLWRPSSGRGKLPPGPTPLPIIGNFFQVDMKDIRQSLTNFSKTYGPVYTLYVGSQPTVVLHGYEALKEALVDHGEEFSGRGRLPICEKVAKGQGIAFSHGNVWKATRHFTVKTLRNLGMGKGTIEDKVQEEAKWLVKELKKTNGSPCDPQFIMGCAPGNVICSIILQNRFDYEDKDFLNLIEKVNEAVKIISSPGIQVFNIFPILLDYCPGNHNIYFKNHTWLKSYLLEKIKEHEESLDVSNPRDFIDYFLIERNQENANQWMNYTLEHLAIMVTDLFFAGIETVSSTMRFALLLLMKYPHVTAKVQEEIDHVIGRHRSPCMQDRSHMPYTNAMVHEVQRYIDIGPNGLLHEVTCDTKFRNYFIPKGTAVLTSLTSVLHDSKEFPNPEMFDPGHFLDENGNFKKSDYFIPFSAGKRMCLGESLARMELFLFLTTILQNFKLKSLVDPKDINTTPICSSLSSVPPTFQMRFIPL
# Chain of rat CYP2D2, Cyp2d26 (gene 25053) (P10634 whole entry, looked up, canonical isoform): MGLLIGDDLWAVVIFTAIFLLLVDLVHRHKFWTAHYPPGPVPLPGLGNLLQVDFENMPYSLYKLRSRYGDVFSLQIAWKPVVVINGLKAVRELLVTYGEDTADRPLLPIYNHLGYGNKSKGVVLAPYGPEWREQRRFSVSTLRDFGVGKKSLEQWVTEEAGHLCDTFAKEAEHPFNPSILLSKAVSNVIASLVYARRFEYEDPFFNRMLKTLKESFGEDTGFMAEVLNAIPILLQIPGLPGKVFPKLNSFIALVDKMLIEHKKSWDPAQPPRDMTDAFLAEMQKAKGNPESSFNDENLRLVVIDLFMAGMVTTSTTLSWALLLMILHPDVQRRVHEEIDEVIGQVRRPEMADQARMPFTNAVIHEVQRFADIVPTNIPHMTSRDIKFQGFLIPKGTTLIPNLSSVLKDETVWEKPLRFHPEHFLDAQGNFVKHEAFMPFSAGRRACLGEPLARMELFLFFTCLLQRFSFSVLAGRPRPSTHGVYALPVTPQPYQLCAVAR
# Chain of human Beta-secretase (BACE), BACE1 (gene 23621) (P56817 whole entry, looked up): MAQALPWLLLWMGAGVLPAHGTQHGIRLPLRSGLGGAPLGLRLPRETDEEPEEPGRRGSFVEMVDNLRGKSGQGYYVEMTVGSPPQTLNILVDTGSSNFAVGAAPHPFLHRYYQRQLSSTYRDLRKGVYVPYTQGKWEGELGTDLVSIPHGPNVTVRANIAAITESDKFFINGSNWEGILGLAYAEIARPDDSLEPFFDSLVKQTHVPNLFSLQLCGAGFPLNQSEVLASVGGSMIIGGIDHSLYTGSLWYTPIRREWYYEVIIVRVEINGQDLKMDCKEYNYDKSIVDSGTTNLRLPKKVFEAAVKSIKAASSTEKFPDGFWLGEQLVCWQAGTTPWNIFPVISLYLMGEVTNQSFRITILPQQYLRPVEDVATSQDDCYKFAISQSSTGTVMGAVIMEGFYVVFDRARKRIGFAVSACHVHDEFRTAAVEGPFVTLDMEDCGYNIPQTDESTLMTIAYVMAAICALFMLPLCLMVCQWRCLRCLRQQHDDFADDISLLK
# Chain of rat CYP2D1, Cyp2d1 (gene 266684) (P10633 whole entry, looked up): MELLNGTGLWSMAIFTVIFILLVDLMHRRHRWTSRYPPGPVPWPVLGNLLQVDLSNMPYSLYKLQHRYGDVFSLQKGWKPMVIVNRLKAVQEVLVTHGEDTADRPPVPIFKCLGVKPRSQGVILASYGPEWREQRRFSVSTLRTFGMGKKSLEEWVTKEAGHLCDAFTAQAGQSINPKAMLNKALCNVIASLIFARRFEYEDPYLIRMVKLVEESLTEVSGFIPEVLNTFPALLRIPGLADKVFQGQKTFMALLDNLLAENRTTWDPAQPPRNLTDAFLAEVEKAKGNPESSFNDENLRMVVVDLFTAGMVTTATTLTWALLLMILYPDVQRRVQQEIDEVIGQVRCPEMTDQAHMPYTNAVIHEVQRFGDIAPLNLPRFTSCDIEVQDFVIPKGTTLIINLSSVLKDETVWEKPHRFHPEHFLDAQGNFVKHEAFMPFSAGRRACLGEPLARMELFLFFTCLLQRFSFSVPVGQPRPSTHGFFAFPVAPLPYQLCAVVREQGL
# Chain of human Caspase 2 (CASP2), CASP2 (gene 835) (P42575 whole entry, looked up): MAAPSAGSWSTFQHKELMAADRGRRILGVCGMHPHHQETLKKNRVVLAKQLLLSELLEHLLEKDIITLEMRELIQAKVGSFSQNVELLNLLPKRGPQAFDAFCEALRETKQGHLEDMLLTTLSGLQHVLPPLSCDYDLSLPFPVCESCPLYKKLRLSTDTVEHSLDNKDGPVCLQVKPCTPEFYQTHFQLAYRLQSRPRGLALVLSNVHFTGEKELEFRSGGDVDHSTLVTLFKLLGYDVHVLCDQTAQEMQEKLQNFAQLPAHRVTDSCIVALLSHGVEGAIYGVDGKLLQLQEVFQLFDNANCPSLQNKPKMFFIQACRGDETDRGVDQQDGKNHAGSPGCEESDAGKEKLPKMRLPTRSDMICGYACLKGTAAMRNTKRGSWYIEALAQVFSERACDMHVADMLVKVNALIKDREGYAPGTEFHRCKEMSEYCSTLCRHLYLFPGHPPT
# Chain of human Acetylcholinesterase (AChE), ACHE (gene 43) (P22303 whole entry, looked up): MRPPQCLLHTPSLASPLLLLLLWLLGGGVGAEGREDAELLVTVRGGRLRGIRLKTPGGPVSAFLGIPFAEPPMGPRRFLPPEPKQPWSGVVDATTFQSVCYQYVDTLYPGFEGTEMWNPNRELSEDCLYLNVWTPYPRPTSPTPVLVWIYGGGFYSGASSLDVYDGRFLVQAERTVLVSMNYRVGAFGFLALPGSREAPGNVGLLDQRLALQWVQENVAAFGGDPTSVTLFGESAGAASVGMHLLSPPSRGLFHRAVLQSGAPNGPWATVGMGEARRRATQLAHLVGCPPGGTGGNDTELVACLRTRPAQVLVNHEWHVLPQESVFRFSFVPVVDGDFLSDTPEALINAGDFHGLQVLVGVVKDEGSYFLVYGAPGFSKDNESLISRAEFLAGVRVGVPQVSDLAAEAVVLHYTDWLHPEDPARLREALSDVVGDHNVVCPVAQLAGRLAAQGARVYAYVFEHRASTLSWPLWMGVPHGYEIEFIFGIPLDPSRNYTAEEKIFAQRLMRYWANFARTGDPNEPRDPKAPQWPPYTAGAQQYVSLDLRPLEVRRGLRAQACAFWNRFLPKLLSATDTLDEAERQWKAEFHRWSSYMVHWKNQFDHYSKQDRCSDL
# Chain of Caspase-1 (Homo sapiens) (P29466 whole entry, looked up): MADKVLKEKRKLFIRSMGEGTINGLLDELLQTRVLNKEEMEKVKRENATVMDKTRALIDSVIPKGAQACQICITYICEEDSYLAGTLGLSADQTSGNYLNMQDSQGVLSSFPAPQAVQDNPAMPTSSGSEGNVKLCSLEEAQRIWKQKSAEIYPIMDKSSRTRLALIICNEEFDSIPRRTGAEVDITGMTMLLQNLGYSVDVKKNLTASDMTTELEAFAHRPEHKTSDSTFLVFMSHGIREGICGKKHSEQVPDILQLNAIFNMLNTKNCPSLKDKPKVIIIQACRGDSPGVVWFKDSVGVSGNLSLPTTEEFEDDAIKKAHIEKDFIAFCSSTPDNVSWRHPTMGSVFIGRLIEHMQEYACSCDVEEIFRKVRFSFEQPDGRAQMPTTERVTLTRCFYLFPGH
# Chain of rat CYP1A2, Cyp1a2 (gene 24297) (P04799 whole entry, looked up): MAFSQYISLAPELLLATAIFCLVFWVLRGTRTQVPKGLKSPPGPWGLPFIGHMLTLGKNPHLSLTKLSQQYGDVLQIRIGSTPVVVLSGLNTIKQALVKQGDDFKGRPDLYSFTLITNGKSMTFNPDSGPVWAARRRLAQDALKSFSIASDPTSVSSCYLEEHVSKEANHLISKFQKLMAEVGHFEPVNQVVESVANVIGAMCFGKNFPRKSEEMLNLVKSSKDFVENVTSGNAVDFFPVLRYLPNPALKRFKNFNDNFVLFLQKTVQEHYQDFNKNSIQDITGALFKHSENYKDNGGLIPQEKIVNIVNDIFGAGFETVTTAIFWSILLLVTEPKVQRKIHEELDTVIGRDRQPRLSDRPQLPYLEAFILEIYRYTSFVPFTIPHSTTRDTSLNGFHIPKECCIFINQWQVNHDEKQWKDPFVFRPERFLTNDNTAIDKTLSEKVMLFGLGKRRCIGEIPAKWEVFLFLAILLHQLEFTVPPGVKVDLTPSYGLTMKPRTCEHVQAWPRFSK
# Chain of human Caspase 10 (CASP10), CASP10 (gene 843) (Q92851 whole entry, looked up): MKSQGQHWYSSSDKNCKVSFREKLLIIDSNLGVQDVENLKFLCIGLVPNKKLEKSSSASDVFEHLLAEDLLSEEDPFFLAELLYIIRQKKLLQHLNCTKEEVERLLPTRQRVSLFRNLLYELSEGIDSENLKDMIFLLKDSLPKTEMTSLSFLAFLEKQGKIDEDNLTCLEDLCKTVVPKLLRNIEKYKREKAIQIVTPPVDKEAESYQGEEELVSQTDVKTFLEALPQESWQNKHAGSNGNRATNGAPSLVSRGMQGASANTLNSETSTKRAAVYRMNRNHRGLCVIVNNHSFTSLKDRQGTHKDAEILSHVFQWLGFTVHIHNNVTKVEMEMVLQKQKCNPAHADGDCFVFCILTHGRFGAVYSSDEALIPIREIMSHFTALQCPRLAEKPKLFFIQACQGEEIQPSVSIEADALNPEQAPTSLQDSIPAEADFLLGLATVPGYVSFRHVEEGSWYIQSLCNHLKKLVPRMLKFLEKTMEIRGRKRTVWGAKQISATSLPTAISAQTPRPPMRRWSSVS
structure (smiles),measurement,setting,value
CCOc1cc(C(C)(C)C)ccc1C1COC(c2c(F)cccc2F)=N1 (configuration not stated),AC50,[1],0.55 µM (active)
O=C1C2CC=CCC2C(=O)N1SC(Cl)(Cl)Cl (configuration not stated),outcome,[2],inactive
same,outcome,[3],inactive
CCCN(CC)CC1COC2(CCC(C(C)(C)C)CC2)O1 (configuration not stated),AC50,[1],6.05 µM (active) and 2.09 µM (active)
CCCCOCN(C(=O)CCl)c1c(CC)cccc1CC,AC50,[4],10 µM (active)
same,AC50,[1],3.35 µM (active)
same,AC50,"rat CYP3A1, gene 25642",10 µM (active)
same,AC50,[5],9.39 µM (active)
CC1(C)CCC(=Cc2ccc(Cl)cc2)C1(O)Cn1cncn1 (configuration not stated),outcome,[1],inactive
same,AC50,"rat CYP3A1, gene 25642",0.0126 µM (active)
Cn1c(-c2ccccc2)cc(-c2ccccc2)[n+]1C,AC50,[1],5.35 µM (active)
COc1ccc(-c2ccccc2)cc1NNC(=O)OC(C)C,AC50,[4],1.17 µM (active)
same,AC50,"rat CYP3A1, gene 25642",2.96 µM (active)
COC(=O)c1c(C(F)F)nc(C(F)(F)F)c(C2=NCCS2)c1CC(C)C,AC50,[6],5.48 µM (active)
same,AC50,"rat CYP3A1, gene 25642",2.32 µM (active)
same,outcome,Caspase-1 (Homo sapiens),inactive
same,AC50,[5],8.78 µM (active)
COC(=O)N(C(=O)N1CO[C@@]2(C(=O)OC)Cc3cc(Cl)ccc3C2=N1)c1ccc(OC(F)(F)F)cc1,AC50,[2],0.332 µM (active)
same,outcome,[7],inactive
same,outcome,[5],inactive
CCOP(=O)(OCC)Oc1nc(Cl)c(Cl)cc1Cl,outcome,[8],inactive
same,AC50,"rat CYP3A1, gene 25642",7.93 µM (active)
CC(C)(C)C(=O)C(Oc1ccc(Cl)cc1)n1cncn1 (configuration not stated),AC50,[4],0.246 µM (active)
same,AC50,[6],6.43 µM (active)
same,AC50,[1],5.33 µM (active) and 5.52 µM (active)
same,AC50,"rat CYP3A1, gene 25642",8.49 µM (active)
CCNP(=S)(OC)O/C(C)=C/C(=O)OC(C)C (configuration not stated),AC50,[2],10 µM (active)
same,AC50,[4],7.31 µM (active)
same,AC50,[1],5.41 µM (active)
same,AC50,"rat CYP3A1, gene 25642",1.93 µM (active)
same,outcome,Caspase-1 (Homo sapiens),inactive
CCCCC(O)(Cn1cncn1)c1ccc(Cl)cc1Cl (configuration not stated),AC50,[2],1.58 µM (active)
same,AC50,[4],0.655 µM (active)
same,AC50,[6],0.951 µM (active)
same,AC50,[1],4.09 µM (active)
same,AC50,"rat CYP3A1, gene 25642",0.995 µM (active)
same,AC50,[9],9.08 µM (active)
N#Cc1c[nH]cc1-c1cccc2c1OC(F)(F)O2,outcome,[8],inactive
same,outcome,[10],inactive
CCNC(=O)NC(=O)C(C#N)=NOC,outcome,[1],inactive
same,outcome,[10],inactive
same,outcome,[3],inactive

# Reference: PubChem BioAssay (EPA / NIEHS)
